39 sequences from the OligoGym collection can be followed below.
Further: reference of the scale not given here.

For the first assay, the target named is SLC39A12. As to the kind of experiment: pooled miR-30 sensor sort-seq; sequence = guide strand. To be noted: shRNA.
Regarding TATTCTGTAAAGTAGTCTGGGG, the sensor-assay potency score (higher = more potent) was -0.404.

For the sequence TTGTGTTTGAACATGAGTCATT, the sensor-assay potency score (higher = more potent) is -0.725.

TTTTTGATACAAGTACTTCTGG: the sensor-assay potency score (higher = more potent) came out at 0.0669.

Consider TGACACAAGATAGCAATCGTAG, for which the sensor-assay potency score (higher = more potent) is -0.876.

In the next assay the target is SLC39A3. The description is as above. To be noted: shRNA.
As for TCTGTCTCGATGATCTTCACGG, the sensor-assay potency score (higher = more potent) is -0.084.

On to TTAAAAAGTAGCAGTGCTCTGA, for which the sensor-assay potency score (higher = more potent) was 0.00339.

Turning to AAAATCTGTCTCGATGATCTTC, the sensor-assay potency score (higher = more potent) was 0.079.

Regarding TAGTCGGTGCTGATGTGGCCGA, the sensor-assay potency score (higher = more potent) was -1.33.

With TGTCTCGATGATCTTCACGGGG, the sensor-assay potency score (higher = more potent) is -0.768.

TTACCTTTTCCCTCACAGCGGG gave a sensor-assay potency score (higher = more potent) of -0.333.

As to TTTCTGGACACTAGGCACGAGG, the sensor-assay potency score (higher = more potent) is -1.43.

TCAGTGTTGAAAATGCATCAGA registered a sensor-assay potency score (higher = more potent) of -0.941.

TGATTATCAGGTGACAACCGAC had a sensor-assay potency score (higher = more potent) of -1.07.

TTGCAGAGAGAGAGGATCTTTT registered a sensor-assay potency score (higher = more potent) of -0.914.

With TAGGTGGGTAGTCTGGTCTGAT, the sensor-assay potency score (higher = more potent) is -0.578.

TACCTTTTCCCTCACAGCGGGC showed a sensor-assay potency score (higher = more potent) of -1.41.

In another assay the target is SLC44A2. The description is as above. The settings on record: shRNA.
For TATAGTACTCAAAGTCCCGGGA, the sensor-assay potency score (higher = more potent) was -0.338.

The sequence TCTTTGATGAGTGCAATCGCGA yielded a sensor-assay potency score (higher = more potent) of -1.09.

TTACTTGTTTCTCGCAGTCTGG gave a sensor-assay potency score (higher = more potent) of -0.794.

Consider TTATAGACCGCTTCGTTGGAAG, for which the sensor-assay potency score (higher = more potent) was -0.973.

The sequence TGTAGCAGTGAAATATTCCGTA registered a sensor-assay potency score (higher = more potent) of 0.424.

Consider TACTTGTTTCTCGCAGTCTGGA, for which the sensor-assay potency score (higher = more potent) was -0.0969.

Sequence TTTGATGAGTGCAATCGCGATG gave a sensor-assay potency score (higher = more potent) of -0.724.

With TTATAGTACTCAAAGTCCCGGG, the sensor-assay potency score (higher = more potent) amounted to 0.0732.

As for TAATCCAGTACCAAGAGACGGT, the sensor-assay potency score (higher = more potent) stood at 0.196.

Regarding TTGTTGGTCTTGTTCAAGGGTT, the sensor-assay potency score (higher = more potent) is -0.803.

For TCAGACACAAACACCGTCCTTC, the sensor-assay potency score (higher = more potent) amounted to 0.677.

In another assay the target is SLC45A3. The description is as above. To be noted: shRNA.
TAGGCAGTGACAGACTGGCTGA had a sensor-assay potency score (higher = more potent) of -0.555.

In turn, TAAAACAGCGTGAAGGTCATGA came in with a sensor-assay potency score (higher = more potent) of 0.302.

In the case of TTCATCATAGTGTCTCCGGGCC, the sensor-assay potency score (higher = more potent) stood at 0.0522.

In turn, TAGGTGTGTCTCAACTAGGAGG registered a sensor-assay potency score (higher = more potent) of -0.961.

TTTGGGCAGGAACACCTGCTTC displayed a sensor-assay potency score (higher = more potent) of -1.54.

Sequence AAATCCGTGTAAAACAGCGTGA displayed a sensor-assay potency score (higher = more potent) of -0.511.

With TCTTGTCAAATACTACCTGTGT, the sensor-assay potency score (higher = more potent) was -0.281.

TGAACTTCTCCTCTACCCCCAC registered a sensor-assay potency score (higher = more potent) of -0.547.

With AAAGGTTAGCAGGTTGACCAGC, the sensor-assay potency score (higher = more potent) is -0.476.

The sequence TAGCTGTTAACCCTGAGCCTGG had a sensor-assay potency score (higher = more potent) of -0.971.

The sequence AAGGTCATGAGTGCCATCCAGC registered a sensor-assay potency score (higher = more potent) of -1.03.

TAGCAGGTTGACCAGCAAGAGC gave a sensor-assay potency score (higher = more potent) of -1.81.
